Bioassay records (PubChem)
NOD2 RIPK2 PPI – inhibitors of human NOD2-RIPK2 interaction. O43353. CHO BLA complementation NOD2-RIPK2, CCF4 ratio. inhibition, % at 4.98 µM. 360,000 compounds, 0.38% hits; in the data active = inhibition above about 21%;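 note: 0% = vehicle only and 100% = reference blocker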
TLR9-MyD88 inh – inhibitors of human TLR9-MyD88 binding; CHO BLA complementation TLR9-MyD88, CCF4 FRET ratio; inhibition, % at 4.98 µM; 340,000 compounds, 0.21% hits; AID 504734;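 active = inhibition above the mean over all tested compounds plus 3 SD, cut at about 21% in these data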;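 note: 0% = DMSO only wells and 100% = clavulanate BLA inhibitor control wells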
TLR4 MyD88 comp – blocks binding of human TLR4 to MyD88. HeLa CL3-4 TLR4/MyD88 BLA complementation, FRET ratio. 200,000 compounds, 0.18% hits. AID 861. inhibition, % at 8.4 µM. O00206+Q99836; in the data active = inhibition above about 25%;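 note: 0% = vehicle and 100% = reference inhibitor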
GRK2 aptamer HTS – blocks RNA aptamer binding to human GRK2; P25098; bead flow cytometry, FAM-aptamer displacement from GRK2; inhibition of aptamer binding, % at 10 µM; 330,000 compounds, 0.59% hits; AID 488847;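 active = inhibition of aptamer binding above 40%, roughly 3 SD of noise, on plates passing a quality check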;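 note: median bead fluorescence of bound FAM aptamer so fluorescent compounds give negative values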
TMEM16A inh – inhibitors of mouse TMEM16A calcium-activated chloride channel. normalized B-score (activity score, 25-100; higher = stronger inhibition) at 10 µM. HEK293 TMEM16A/YFP iodide influx fluorescence, ionomycin. Q8BHY3. 310,000 compounds, 1.2% hits. AID 588511;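 active = ratio plate-corrected score three or more library SD toward inhibition, starting fluorescence score within five deviations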;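 note: score derived from kinetic fluorescence span divided by baseline fluorescence per well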
Target sequence (Q8BHY3 whole entry, looked up): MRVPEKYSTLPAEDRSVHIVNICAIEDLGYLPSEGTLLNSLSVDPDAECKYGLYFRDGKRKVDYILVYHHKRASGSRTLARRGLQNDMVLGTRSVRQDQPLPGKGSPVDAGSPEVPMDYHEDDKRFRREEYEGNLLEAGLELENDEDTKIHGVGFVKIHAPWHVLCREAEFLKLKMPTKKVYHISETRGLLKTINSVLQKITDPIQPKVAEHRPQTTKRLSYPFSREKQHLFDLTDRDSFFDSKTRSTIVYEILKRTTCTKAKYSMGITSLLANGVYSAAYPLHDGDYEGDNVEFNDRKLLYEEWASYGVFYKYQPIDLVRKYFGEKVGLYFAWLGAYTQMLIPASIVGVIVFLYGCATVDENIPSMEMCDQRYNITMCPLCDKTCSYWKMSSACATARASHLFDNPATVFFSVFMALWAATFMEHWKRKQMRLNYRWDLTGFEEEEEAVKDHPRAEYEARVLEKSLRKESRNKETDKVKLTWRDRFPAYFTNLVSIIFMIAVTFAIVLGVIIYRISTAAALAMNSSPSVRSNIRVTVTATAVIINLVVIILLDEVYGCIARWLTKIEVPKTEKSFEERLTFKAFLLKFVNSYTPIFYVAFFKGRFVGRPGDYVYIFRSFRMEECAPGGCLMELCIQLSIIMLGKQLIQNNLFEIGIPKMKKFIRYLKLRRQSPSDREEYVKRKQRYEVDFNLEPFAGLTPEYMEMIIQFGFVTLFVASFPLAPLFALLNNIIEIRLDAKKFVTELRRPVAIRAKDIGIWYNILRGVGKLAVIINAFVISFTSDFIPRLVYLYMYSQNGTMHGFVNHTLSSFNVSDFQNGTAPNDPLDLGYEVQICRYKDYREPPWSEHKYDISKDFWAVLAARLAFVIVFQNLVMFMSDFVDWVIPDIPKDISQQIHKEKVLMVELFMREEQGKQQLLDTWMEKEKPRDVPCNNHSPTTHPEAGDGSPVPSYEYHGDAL
TMEM16A act – activates or potentiates the mouse TMEM16A chloride channel. AID 623877. Q8BHY3. HEK293 TMEM16A/YFP-H148Q/I152L, iodide quench fluorescence; hits give low values. B-score at 10 µM. 340,000 compounds, 0.3% hits;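 active = fluorescence-ratio B-score plate-corrected deviation score at least 3 library SD below zero, with starting fluorescence score within 5 deviations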;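 note: channel opened by trigger with iodide after compound preincubation; score built on the fluorescence ratio of max minus min over baseline; more negative score means more quench and so TMEM16A activation or potentiation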
GRK2 CP1 – human GRK2 inhibition confirmation, cherry pick 1; shares compounds with GRK2 aptamer HTS; bead-bound GRK2, FAM-aptamer displacement, flow cytometry; aptamer displacement, % at 10 µM; 2,000 compounds, 4% hits;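 active = aptamer displacement above 40%, near three times the noise of non-fluorescent compounds, on plates passing quality checks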;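 note: negative values mostly reflect intrinsic compound fluorescence rather than true enhancement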
Aptamer quench – quenches fluorescent RNA aptamer, GRK2 hit artifact; Fluorescent RNA aptamer beads, quenching, flow cytometry; hits give high values; 110 tested, under 10 active; fluorescence change (kMESF span), kMESF (test concentration not listed); shares compounds with GRK2 aptamer HTS;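 active = compounds whose bead fluorescence drops by more than 37 kMESF across the dose range, marking them as dye quenchers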
Aptamer quench SP – counter-screen for GRK2 aptamer inhibitors: fluorescent aptamer quenchers. shares compounds with GRK2 aptamer HTS. Carboxyfluorescein RNA aptamer on beads, flow cytometry quenching; hits give low values. fluorescence response (% of DMSO), % at 10 µM. 2,000 tested, under 10 active. AID 504580;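 active = compounds that quench the bead-bound fluorescent RNA probe, cutting fluorescence to under half of the solvent control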;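 note: counterscreen run without GRK2 so only probe quenching by compound is measured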
FAM quench PS1 – quenches fluorescent RNA aptamer, GRK2 hit artifact; shares compounds with GRK2 aptamer HTS; Bead-bound FAM RNA aptamer fluorescence quenching, flow cytometry; hits give low values; fluorescence ratio to DMSO, % at 11.1 µM; 35 tested, under 10 active; AID 588496;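 active = compounds that dim the fluorescent label, raw bead signal shifting by over 33 units between lowest and highest dose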
* = called active by the depositor; i = inactive; . = not tested or not shown. Only some compounds are listed: those with a hit (about 2.2% of all), similar ones and a draw of the others.

SMILES	NOD2 RIPK2 PPI	TLR9-MyD88 inh	TLR4 MyD88 comp	GRK2 aptamer HTS	TMEM16A inh	TMEM16A act	GRK2 CP1	Aptamer quench SP	others
CCOc1ccc(C(C)=O)cc1CN1C(=O)NC2(CCCCCC2)C1=O	6	-6	.	83*	i	i	-34	102
O=S(=O)([N-]c1nc2ccccc2nc1-[n+]1ccccc1)c1ccccc1	-4	-3	-5	0	i	i	.	.
Cc1c(NC(=O)CN2C(=O)C3C4C=CC(C4)C3C2=O)c(=O)n(-c2ccccc2)n1C (stereo unspecified)	-12	2	7	1	i	i	.	.
Cc1ccc(OCCNC(=O)CCc2ccccc2)cc1C	-2	5	.	79*	i	i	2	98
NCCCC[C@@H]1NC(=O)c2cc([N+](=O)[O-])cc(I)c2SC[C@@H](C(N)=O)NC(=O)[C@H](Cc2ccc(O)cc2)NC1=O	-7	0	-9	69*	i	i	-39	104
O=c1c(Br)c(N2CCCC2)cnn1-c1ccccc1	9	-2	-3	2	i	i	.	.
O=C(C1CCN(c2ccc(N3CCOCC3)nn2)CC1)N1CCc2ccccc2C1	3	0	-14	0	i	i	3	97
COc1ccc(-c2cc(C(=O)Nc3cccc(O)c3)no2)cc1	-4	-10	.	0	i	i	.	.
CCCCN(C)C(=O)c1ccc(Nc2nc(C(N)Cc3ccc(C(F)(F)F)cc3)cs2)nc1 (stereo unspecified)	7	.	.	.	.	.	.	.
CC(NC(=O)COc1ccc(Oc2ccccc2)cc1)C(=O)O (stereo unspecified)	0	-4	0	52*	i	i	-3	108
CN(CC(=O)Nc1cccc(F)c1)C(=O)c1ccccc1Sc1ccccc1C#N	-4	1	.	0	.	i	.	.
Cc1ccc(F)c(C2C3C=CCC(c4cccc(-c5ccc(N(C)C)cc5)c4)C3C(=O)N2Cc2ccccc2)c1 (stereo unspecified)	-7	-4	.	0	i	i	5	96
Cc1ccc(NC(=O)CCn2c(=O)[nH]c3ccsc3c2=O)cc1F	-3	-6	.	71*	i	i	0	99
O=C(Nc1cccc(-c2ccc(N3CCOCC3)nn2)c1)c1ccc(F)cc1F	-5	-13	.	0	i	i	7	99
O=C(Nc1ccc(S(=O)(=O)Nc2nccs2)cc1)c1cccc(N2C(=O)c3ccccc3C2=O)c1	8	-7	18	2	i	i	.	.
CC(=O)c1sc2nc(-c3cccs3)ccc2c1N	-1	5	5	0	i	i	.	.
O=C(NNC1=C(C(=O)C(F)(F)F)CCC1)c1cccc(O)c1	0	-5	3	5	i	i	.	.
OCC[C@H]1C[C@@H](O)[C@H](O)[C@]2(OCc3ccccc32)O1	2	-14	.	1	i	i	.	.
CCN(CC)CCCNC(=S)N(Cc1cccnc1)Cc1cc2cc(C)cc(C)c2[nH]c1=O	4	8	5	24	i	i	-6	97
CCOC(=O)Cc1ccc(NC(=O)c2ccccc2Br)cc1	-3	5	-4	1	i	i	.	.
O=C(CSc1nncn1-c1ccccc1)c1c[nH]c2ccccc12	-7	8	1	51*	i	i	6	109
Nc1nc(O)c(N=Nc2ccc(S(N)(=O)=O)cc2)c(=O)[nH]1	.	.	.	44*	i	.	4	98
CCCCCCCCN1CC(Cc2cc3ccccc3c3ccccc23)N(c2ccccc2)c2ccccc2C1=O (stereo unspecified)	-7	.	.	.	.	.	.	.
CSCC[C@H](NC(=O)Cc1c(C)c2c(cc(C)c3c(C)coc32)oc1=O)C(=O)O	-5	-9	.	97*	i	i	-5	95
O=C(Cc1ccccc1)Nn1cnc2ccccc21	-2	11	10	55*	i	i	-4	97
SMILES	NOD2 RIPK2 PPI	TLR9-MyD88 inh	TLR4 MyD88 comp	GRK2 aptamer HTS	TMEM16A inh	TMEM16A act	GRK2 CP1	Aptamer quench SP	others
COc1ccccc1-[n+]1c(C)cc(/C=C2\Sc3ccccc3N2C)cc1C	4	-2	.	68*	i	i	62*	162	Aptamer quench=-2
Cc1ccc(NC(=S)NCc2ccccc2)cc1[N+](=O)[O-]	-7	9	-1	8	i	i	.	.
CN(C)c1nc(N)nc(-c2cccnc2)n1	4	-5	-8	3	i	i	.	.
CCCc1cc(=O)oc2cc(OCC(=O)NC3CCN(Cc4ccccc4)CC3)ccc12	3	0	.	0	i	i	.	.
CCCCn1c(N)c(N(CCC(C)C)C(=O)C2CCCN(C(=O)c3ccc(Cl)cc3)C2)c(=O)[nH]c1=O (stereo unspecified)	-5	12	.	2	i	i	.	.
Cn1cc(Cc2ccc(C(=O)N3CCOCC3)cn2)c2ccccc21	0	.	.	.	.	.	.	.
O=C(O)C1CC(=O)N(c2ccc3c(c2)OCCO3)C1 (stereo unspecified)	-7	3	5	61*	i	i	40*	97	Aptamer quench=-12;FAM quench PS1=101
Cc1ccc(CNC(=O)C2CCCN(Cc3cnn(-c4ccccc4)c3-n3cccc3)C2)cc1 (stereo unspecified)	-1	-2	-8	5	i	i	-4	99
Cc1ccccc1CSCC(=O)c1c(N)n(CC(C)C)c(=O)n(C)c1=O	-5	2	-2	1	i	i	.	.
